The target in assay [1] is Glucocorticoid receptor (Homo sapiens) (UniProt P04150). Description: ATG_GR_TRANS: Attagene TRANS-FACTORIAL HepG2 Assay for human Glucocorticoid Receptor (GR) (AID 2282978; active = hit-call score of the fitted dose curve at least 0.9, where 1 is the maximum;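 note: activators score as hits since higher reporter transcript over DMSO is fitted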). The conditions noted are these: HepG2 Attagene TRANS GR reporter, mRNA transcription. Put shortly: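 Fluorescent capillary-electrophoresis quantitation of reporter mRNA is the readout, taken 24 h after dosing human HepG2 cells carrying transiently transfected GAL4-UAS reporter units activated by chimeric NR-GAL4 fusions; activity scored as induction over DMSO.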

Assay [2] has as its target Oxysterols receptor LXR-alpha (Homo sapiens) (UniProt Q13133). Description: ATG_LXRa_TRANS: Attagene TRANS-FACTORIAL HepG2 Assay for human Liver X Receptor alpha (LXRa) (AID 2282980; active = hit-call score of the fitted dose curve at least 0.9, where 1 is the maximum). The conditions noted are these: HepG2 Attagene TRANS reporter, LXRa transactivation. In a few lines:
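Transient HepG2 transfectants, 24 h dosing, RT-PCR/CE mRNA reporter quantitation; gain-of-signal vs DMSO.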

The target of assay [3] is Oxysterols receptor LXR-beta (Homo sapiens) (UniProt P55055). The assay is described as follows: ATG_LXRb_TRANS: Attagene TRANS-FACTORIAL HepG2 Assay for human Liver X Receptor beta (LXRb) (AID 2282981; active = hit-call score of the fitted dose curve at least 0.9, where 1 is the maximum). Conditions: HepG2 Attagene TRANS GAL4-LXRb reporter, mRNA. Put shortly:
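HepG2 cells transiently transfected with multiple reporter transcription units carrying chimeric NR-Gal4 proteins acting on GAL4-UAS reporters; compound exposure 24 h. Reporter mRNA quantified by RT-PCR, 6-FAM labelling, HpaI digestion and capillary electrophoresis; gain of signal versus DMSO.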

Assay [4] is described as follows: ATG_M_06_TRANS: Attagene TRANS-FACTORIAL HepG2 Assay for M06 Transcription Factor (Internal Marker) (AID 2282983; active = hit-call score of the fitted dose curve at least 0.9, where 1 is the maximum). Conditions: HepG2 Attagene TRANS M06 internal marker reporter. In a few lines: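 Measured by capillary electrophoresis of fluorescently labelled RT-PCR products, this endpoint reflects reporter mRNA in HepG2 cells harbouring exogenous NR-GAL4 reporter constructs after 24 h exposure, with DMSO as baseline.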

A short description of assay [5]: ATG_M_32_TRANS: Attagene TRANS-FACTORIAL HepG2 Assay for M32 Transcription Factor (Internal Marker) (AID 2282984; active = hit-call score of the fitted dose curve at least 0.9, where 1 is the maximum). Conditions: HepG2 Attagene TRANS M32 internal marker reporter. In a few lines:
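HepG2 cells transiently transfected with multiple GAL4-UAS reporter transcription units, dosed for 24 hours; reporter mRNA quantified by RT-PCR, 6-FAM primer extension, HpaI digestion and capillary electrophoresis. Gain-of-signal fitted versus DMSO baseline; internal background-control marker.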

Assay [6] deals with Nuclear receptor subfamily 4 group A member 2 (Homo sapiens) (UniProt P43354). The assay is described as follows: ATG_NURR1_TRANS: Attagene TRANS-FACTORIAL HepG2 Assay for human Nuclear Receptor Related Protein 1 (NURR1) (AID 2282985; active = hit-call score of the fitted dose curve at least 0.9, where 1 is the maximum). Conditions: HepG2 Attagene TRANS reporter, mRNA readout. Put shortly:
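HepG2 cells transiently transfected with GAL4-UAS reporter units and chimeric NR-Gal4 constructs; chemical exposure 24 h. Reporter mRNA quantified by RT-PCR, fluorescent labelling and capillary electrophoresis; gain of signal fitted relative to DMSO baseline.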

The target of assay [7] is Transcriptional activator Myb (Homo sapiens) (UniProt P10242). The assay is described as follows: ATG_Myb_CIS: Attagene CIS-FACTORIAL HepG2 Assay for human Myeloblastosis (Myb) Proto-Oncogene Transcription Factor (AID 2282986). The conditions noted are these: HepG2 Attagene CIS-FACTORIAL Myb reporter transcription; actives raise or lower the signal. In a few lines: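 Reporter transcript levels, quantified by fluorescent RT-PCR and capillary electrophoresis, serve as the read-out. Transfected HepG2 cells carrying cis-promoter reporter units are dosed for 24 hours, and curves are fitted bidirectionally against DMSO controls.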

For assay [8], the target named is Nuclear respiratory factor 1 (Homo sapiens) (UniProt Q16656). Description: ATG_NRF1_CIS: Attagene CIS-FACTORIAL HepG2 Assay for human Nuclear Respiratory Factor 1 (NRF1) Orphan Gene (AID 2282987). The conditions noted are these: HepG2 NRF1 cis-element reporter, Attagene multiplex; actives raise or lower the signal. Put shortly: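 Multiplexed cis-reporter assay, HepG2 cells, 24 h treatment. Total RNA → oligo(dT) RT → PCR with reporter-specific primers → 6-FAM primer extension → HpaI cut → CE. Bidirectional fit vs DMSO.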

Assay [9] deals with Myc proto-oncogene protein (Homo sapiens) (UniProt P01106). The assay is described as follows: ATG_Myc_CIS: Attagene CIS-FACTORIAL HepG2 Assay for human Myelocytomatosis (Myc) Proto-Oncogene Transcription Factor (AID 2282990). The conditions noted are these: HepG2, Attagene cis-reporter transcription factor activity; actives raise or lower the signal. In a few lines:
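Multiplexed cis-reporter transcription in HepG2 cells after 24 h chemical treatment. Reporter mRNA measured by RT-PCR and capillary electrophoresis fluorescence; activity fitted bidirectionally against DMSO control.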

The nature of assay [10]: ATG_NF_kB_CIS: Attagene CIS-FACTORIAL HepG2 Assay for human Nuclear Factor Kappa B (NF-kB) (AID 2282991). The conditions noted are these: HepG2 Attagene cis-factorial NF-kB reporter mRNA; actives raise or lower the signal. In a few lines: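 Transient MRTU transfection of human HepG2 liver cells → 24 h chemical exposure → total RNA, oligo(dT) RT → PCR, 6-FAM primer extension, HpaI digest 2 h 37 C → CE fragment analysis. Bidirectional fitting, DMSO negative control.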

Assay [11] is described as follows: ATG_NRF2_ARE_CIS: Attagene CIS-FACTORIAL HepG2 Assay for human Nuclear Factor Erythroid 2 Related Factor 2 (NFR2) response to Antioxidant Response Elements (ARE) (AID 2282992). The conditions noted are these: HepG2 Attagene ARE/NRF2 reporter, transcription factor activity; actives raise or lower the signal. Put shortly: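 Cis-factorial assay: transfected HepG2 reporter library, 24 h dosing, mRNA readout via RT-PCR/CE; DMSO-referenced bidirectional analysis.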

Assay [12] in a line: ATG_Oct_MLP_CIS: Attagene CIS-FACTORIAL HepG2 Assay for human Octamer-Binding Transcription Factor (Oct) (AID 2282993). The conditions noted are these: HepG2 Attagene cis-factorial Oct reporter, mRNA; actives raise or lower the signal. In a few lines: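 Using HepG2 cells bearing transfected cis-reporter constructs, mRNA induction was read after 24 h by fluorescent RT-PCR and capillary electrophoresis, with DMSO defining baseline for gain- or loss-of-signal fits.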

Assay [13] deals with Bile acid receptor (Homo sapiens) (UniProt Q96RI1). The assay is described as follows: ATG_FXR_TRANS: Attagene TRANS-FACTORIAL HepG2 Assay for Farnesoid X Receptor (FXR) (AID 2282979; active = hit-call score of the fitted dose curve at least 0.9, where 1 is the maximum;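 note: hits raise reporter mRNA above DMSO so AC50 marks FXR activation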). The conditions noted are these: HepG2 Attagene TRANS FXR-GAL4 reporter transcription. In a few lines:
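Chimeric FXR-GAL4 activity in transiently transfected human HepG2 liver cells is scored as induction of reporter mRNA after 24 h of dosing. Detection uses RT-PCR with fluorescent labelling and capillary electrophoresis, with DMSO serving as baseline.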

Assay [14] is described as follows: ATG_NFI_CIS: Attagene CIS-FACTORIAL HepG2 Assay for human Nuclear Factor I (NFI) (AID 2282989). Conditions: HepG2 cis-regulatory reporter, NFI response element transcription; actives raise or lower the signal. Put shortly:
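Transfected HepG2 liver cells, exposed 24 h, supplied total RNA for oligo(dT) reverse transcription and reporter-specific PCR. Labelled, HpaI-cut fragments were sized by capillary electrophoresis; DMSO set the baseline for bidirectional fitting.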

The target of assay [15] is Cellular tumor antigen p53 (Homo sapiens) (UniProt P04637). Description: ATG_p53_CIS: Attagene CIS-FACTORIAL HepG2 Assay for human p53 Transcription Factor (AID 2282994). Conditions: HepG2 p53 cis-element reporter, Attagene mRNA; actives raise or lower the signal. Put shortly:
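Using HepG2 hepatoma cells carrying cis-acting multiplexed reporters, mRNA induction is detected after a 24 h exposure. Gain- and loss-of-signal responses are fitted relative to DMSO-treated cells.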

The nature of assay [16]: BSK_3C_TissueFactor: BioMAP Diversity Plus: 3C Assay for Tissue Factor Biomarker Activity (AID 2282997). The conditions noted are these: BioMAP 3C HUVEC, tissue factor biomarker readout; actives raise or lower the signal. Put shortly: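 Values derive from bidirectional curve fitting against DMSO of Tissue Factor ELISA signals, taken 24 h after dosing primary human umbilical vein endothelial cells.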

The nature of assay [17]: BSK_3C_uPAR: BioMAP Diversity Plus: 3C Assay for Urokinase-type plasminogen activator receptor (uPAR) Biomarker Activity (AID 2282998). Conditions: BioMAP 3C HUVEC, uPAR biomarker ELISA; actives raise or lower the signal. In a few lines: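 In this endothelial cell-based assay, human umbilical vein primary cells were treated with chemicals and harvested at 24 h. uPAR was quantified using ELISA, with gains or losses fitted relative to DMSO controls.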
A general note: ELISA stands for enzyme-linked immunosorbent assay.

Assay [18] in a line: BSK_3C_VCAM1: BioMAP Diversity Plus: 3C Assay for Vascular cell adhesion molecule 1 (VCAM1) Biomarker Activity (AID 2282999). Conditions: BioMAP 3C HUVEC, VCAM1 ELISA, cytokine-stimulated; actives raise or lower the signal. In a few lines:
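Human umbilical vein endothelial cells were dosed with compound for 24 h, after which cell-surface VCAM-1 was quantified by ELISA. Bidirectional curve fitting used DMSO as negative control and activity baseline.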

Assay [19] can be described thus: BSK_4H_Eotaxin3: BioMAP Diversity Plus: 4H Assay for Eotaxin 3 Biomarker Activity (AID 2283000).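 Note: CCL26 protein level quantified by ELISA in parallel with SRB cytotoxicity check.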 The conditions noted are these: primary human endothelial cells (HUVEC); actives raise or lower the signal. In a few lines:
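Endothelial primary cells (human umbilical vein) exposed to compound for 24 h. ELISA detection of Eotaxin-3.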

Assay [20] concerns the target Hepatocyte nuclear factor 4-alpha (Homo sapiens) (UniProt P41235). Description: ATG_HNF4a_TRANS: Attagene TRANS-FACTORIAL HepG2 Assay for human Hepatocyte Nuclear Factor 4 alpha (HNF4a) (AID 2282982; active = hit-call score of the fitted dose curve at least 0.9, where 1 is the maximum). The conditions noted are these: HepG2 HNF4a transactivation reporter, mRNA readout. Put shortly:
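HepG2 cells transiently transfected with multiplexed GAL4-UAS reporter units responsive to chimeric NR-GAL4 proteins; compound exposure 24 h. Reporter mRNA quantified by RT-PCR, 6-FAM labelling, HpaI digestion and capillary electrophoresis; gain of signal versus DMSO baseline.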

Results filed as inconclusive are left out. The source made the active and inactive calls. Rule for the calls, unless noted: active = hit-call score of the fitted dose curve at least 0.9, where 1 is the maximum; inactive = score below 0.9.

Cellular tumor antigen p53 (Homo sapiens), sequence (P04637 whole entry, looked up): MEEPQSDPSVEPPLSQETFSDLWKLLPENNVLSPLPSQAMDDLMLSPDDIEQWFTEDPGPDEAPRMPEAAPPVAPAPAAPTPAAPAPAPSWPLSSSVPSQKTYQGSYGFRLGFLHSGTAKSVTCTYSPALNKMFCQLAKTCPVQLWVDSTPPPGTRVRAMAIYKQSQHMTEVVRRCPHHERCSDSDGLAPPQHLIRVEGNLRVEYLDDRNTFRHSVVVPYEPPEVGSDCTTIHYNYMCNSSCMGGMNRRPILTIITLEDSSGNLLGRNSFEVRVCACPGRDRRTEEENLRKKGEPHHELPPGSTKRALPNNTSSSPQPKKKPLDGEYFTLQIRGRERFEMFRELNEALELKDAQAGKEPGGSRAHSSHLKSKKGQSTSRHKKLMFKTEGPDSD
Glucocorticoid receptor (Homo sapiens), sequence (P04150 whole entry, looked up, the tested form may be a part): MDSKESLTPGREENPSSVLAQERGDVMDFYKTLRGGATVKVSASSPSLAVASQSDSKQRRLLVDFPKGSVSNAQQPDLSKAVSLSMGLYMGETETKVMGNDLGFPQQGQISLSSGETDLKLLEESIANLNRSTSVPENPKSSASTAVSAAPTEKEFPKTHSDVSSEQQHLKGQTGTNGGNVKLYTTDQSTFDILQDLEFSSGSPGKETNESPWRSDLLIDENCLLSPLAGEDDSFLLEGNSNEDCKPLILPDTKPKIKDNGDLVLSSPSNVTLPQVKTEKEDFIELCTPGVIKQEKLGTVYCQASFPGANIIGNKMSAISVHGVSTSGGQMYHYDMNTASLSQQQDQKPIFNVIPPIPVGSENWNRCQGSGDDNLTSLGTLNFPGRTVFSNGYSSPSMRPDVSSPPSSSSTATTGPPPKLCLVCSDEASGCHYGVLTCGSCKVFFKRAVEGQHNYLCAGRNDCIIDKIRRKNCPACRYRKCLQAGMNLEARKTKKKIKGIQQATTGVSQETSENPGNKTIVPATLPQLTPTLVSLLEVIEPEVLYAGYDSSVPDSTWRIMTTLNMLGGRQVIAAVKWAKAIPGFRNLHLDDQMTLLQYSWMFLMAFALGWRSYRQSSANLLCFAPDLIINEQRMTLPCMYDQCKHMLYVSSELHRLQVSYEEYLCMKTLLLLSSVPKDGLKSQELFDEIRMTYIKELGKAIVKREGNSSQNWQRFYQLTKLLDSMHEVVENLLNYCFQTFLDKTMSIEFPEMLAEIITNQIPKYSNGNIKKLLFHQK
Oxysterols receptor LXR-alpha (Homo sapiens), sequence (Q13133 whole entry, looked up): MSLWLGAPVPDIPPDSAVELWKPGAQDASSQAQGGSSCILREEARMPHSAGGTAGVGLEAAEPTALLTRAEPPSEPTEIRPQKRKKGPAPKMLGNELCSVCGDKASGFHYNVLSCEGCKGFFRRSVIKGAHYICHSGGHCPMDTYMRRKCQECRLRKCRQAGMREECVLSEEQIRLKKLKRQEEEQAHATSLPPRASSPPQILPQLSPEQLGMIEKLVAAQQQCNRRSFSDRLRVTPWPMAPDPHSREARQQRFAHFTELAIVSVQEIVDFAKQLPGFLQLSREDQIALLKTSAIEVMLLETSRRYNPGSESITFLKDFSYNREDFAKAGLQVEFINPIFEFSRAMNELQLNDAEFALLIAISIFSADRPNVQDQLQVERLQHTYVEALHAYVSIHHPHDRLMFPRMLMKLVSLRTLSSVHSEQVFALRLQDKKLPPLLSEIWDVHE
Nuclear receptor subfamily 4 group A member 2 (Homo sapiens), sequence (P43354 whole entry, looked up, the tested form may be a part): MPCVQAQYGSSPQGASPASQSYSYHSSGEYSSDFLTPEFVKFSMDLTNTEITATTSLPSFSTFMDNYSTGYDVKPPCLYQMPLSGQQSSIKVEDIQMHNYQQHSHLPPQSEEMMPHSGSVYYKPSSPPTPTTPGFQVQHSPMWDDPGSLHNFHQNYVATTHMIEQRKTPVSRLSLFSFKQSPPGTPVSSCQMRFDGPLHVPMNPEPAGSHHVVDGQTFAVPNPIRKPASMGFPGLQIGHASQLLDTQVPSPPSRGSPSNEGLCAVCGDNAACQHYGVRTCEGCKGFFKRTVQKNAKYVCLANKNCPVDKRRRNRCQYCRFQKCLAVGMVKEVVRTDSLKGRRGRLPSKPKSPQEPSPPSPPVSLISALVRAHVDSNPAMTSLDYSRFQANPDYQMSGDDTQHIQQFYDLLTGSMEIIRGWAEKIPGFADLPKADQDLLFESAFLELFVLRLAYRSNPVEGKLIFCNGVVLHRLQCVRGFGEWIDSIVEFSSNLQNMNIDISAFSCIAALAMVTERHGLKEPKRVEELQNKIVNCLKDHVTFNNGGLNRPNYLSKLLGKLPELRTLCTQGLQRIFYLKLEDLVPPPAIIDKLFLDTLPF
Hepatocyte nuclear factor 4-alpha (Homo sapiens), sequence (P41235 whole entry, looked up, the tested form may be a part): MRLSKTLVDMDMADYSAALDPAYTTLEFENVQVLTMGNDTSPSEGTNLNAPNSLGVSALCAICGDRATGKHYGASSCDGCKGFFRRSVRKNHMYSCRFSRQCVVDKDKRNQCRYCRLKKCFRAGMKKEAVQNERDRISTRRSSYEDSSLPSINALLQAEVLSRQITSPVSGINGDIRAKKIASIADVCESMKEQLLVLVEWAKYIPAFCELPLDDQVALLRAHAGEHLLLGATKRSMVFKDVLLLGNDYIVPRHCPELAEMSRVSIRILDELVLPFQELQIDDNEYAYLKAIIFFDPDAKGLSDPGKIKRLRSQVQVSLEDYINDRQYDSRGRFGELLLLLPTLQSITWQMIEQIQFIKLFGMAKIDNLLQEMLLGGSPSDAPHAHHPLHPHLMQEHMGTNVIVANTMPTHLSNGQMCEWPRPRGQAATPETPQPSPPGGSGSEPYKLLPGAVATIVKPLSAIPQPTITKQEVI
Nuclear respiratory factor 1 (Homo sapiens), sequence (Q16656 whole entry, looked up): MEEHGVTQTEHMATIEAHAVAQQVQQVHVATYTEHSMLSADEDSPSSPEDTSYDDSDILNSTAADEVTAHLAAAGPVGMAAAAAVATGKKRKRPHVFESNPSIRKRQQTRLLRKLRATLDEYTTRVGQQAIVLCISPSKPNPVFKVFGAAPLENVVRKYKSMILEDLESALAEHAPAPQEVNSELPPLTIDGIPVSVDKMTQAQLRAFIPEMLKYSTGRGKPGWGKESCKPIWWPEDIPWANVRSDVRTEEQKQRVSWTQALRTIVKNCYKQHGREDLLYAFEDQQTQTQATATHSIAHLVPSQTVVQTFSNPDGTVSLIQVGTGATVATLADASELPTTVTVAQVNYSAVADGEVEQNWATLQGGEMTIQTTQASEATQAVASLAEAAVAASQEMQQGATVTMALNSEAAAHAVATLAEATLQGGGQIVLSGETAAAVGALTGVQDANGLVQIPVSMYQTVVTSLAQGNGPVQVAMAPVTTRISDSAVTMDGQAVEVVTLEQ
Myc proto-oncogene protein (Homo sapiens), sequence (P01106 whole entry, looked up): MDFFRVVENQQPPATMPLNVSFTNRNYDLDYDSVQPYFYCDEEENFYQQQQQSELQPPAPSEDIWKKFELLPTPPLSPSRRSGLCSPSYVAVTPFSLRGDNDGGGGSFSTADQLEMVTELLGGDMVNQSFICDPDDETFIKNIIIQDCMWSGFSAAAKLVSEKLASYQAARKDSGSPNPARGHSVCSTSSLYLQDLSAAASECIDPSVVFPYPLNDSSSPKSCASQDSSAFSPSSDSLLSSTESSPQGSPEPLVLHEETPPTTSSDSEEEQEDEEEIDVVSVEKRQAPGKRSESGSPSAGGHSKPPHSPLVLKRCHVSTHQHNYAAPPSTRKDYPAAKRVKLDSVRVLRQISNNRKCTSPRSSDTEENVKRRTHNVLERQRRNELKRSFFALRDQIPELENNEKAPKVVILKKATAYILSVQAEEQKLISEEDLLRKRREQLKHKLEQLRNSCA
Transcriptional activator Myb (Homo sapiens), sequence (P10242 whole entry, looked up): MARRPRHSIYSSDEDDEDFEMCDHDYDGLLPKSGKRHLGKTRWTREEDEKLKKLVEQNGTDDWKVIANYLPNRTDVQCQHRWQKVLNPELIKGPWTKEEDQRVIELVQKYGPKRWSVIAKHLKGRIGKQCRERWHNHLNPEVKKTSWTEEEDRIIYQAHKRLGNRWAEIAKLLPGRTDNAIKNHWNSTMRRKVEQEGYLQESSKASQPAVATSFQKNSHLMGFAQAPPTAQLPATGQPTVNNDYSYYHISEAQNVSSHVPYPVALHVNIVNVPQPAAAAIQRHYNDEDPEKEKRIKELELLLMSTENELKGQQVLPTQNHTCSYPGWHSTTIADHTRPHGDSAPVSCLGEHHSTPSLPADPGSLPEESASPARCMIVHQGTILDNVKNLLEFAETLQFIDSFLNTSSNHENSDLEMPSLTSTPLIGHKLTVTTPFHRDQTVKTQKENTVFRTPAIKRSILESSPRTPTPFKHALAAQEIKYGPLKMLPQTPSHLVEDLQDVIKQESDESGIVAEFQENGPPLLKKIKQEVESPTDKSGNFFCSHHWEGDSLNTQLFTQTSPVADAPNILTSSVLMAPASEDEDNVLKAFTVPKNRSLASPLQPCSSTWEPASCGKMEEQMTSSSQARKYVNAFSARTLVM
Oxysterols receptor LXR-beta (Homo sapiens), sequence (P55055 whole entry, looked up, the tested form may be a part): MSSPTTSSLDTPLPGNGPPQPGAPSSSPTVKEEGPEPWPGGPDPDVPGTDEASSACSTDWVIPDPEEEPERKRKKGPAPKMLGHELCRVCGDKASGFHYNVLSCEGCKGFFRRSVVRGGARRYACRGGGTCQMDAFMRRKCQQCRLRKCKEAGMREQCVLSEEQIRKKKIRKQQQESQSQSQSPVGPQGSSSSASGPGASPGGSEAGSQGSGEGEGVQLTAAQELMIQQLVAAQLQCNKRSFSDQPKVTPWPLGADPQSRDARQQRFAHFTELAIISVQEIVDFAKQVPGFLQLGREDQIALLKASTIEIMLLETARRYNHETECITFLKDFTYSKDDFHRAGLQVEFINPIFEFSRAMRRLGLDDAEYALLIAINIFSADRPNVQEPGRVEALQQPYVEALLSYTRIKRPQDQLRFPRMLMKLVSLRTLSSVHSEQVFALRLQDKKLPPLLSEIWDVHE

Usually AC50 stands for the midpoint of the concentration-response curve, whichever way the signal moves. Turning to `COCCCOc1ccnc(CS(=O)c2nc3ccccc3[nH]2)c1C` (stereo unspecified), the outcome in [1], in assay [4], in assay [5], in assay [6], in assay [7] and in [8] was inactive. The compound was classed as inactive in [9], in assay [10] and in [12]. Besides, the AC50 in assay [2] was 23.2 µM (active); in [3] it was 27.9 µM (active); in assay [11], 36.4 µM (active).
Regarding `CC(=O)OCCC(C)CC(C)(C)C` (stereo unspecified), the compound was classed as inactive in assay [1], in assay [13], in [4], in [6], in [7] and in [14]. The call in assay [9], in assay [10], in assay [11], in assay [12], in assay [15] and in assay [16] was inactive. Further, the outcome in assay [17], in [18] and in [19] was inactive.
Turning to `CCOC(=S)SSC(=S)OCC`, the result in assay [1], in assay [2], in assay [20], in [5], in [7] and in [8] was inactive. Moreover, the compound was classed as inactive in assay [14], in assay [9], in assay [11], in assay [12] and in [15].
For the compound `[Ca+2]`, the compound was classed as inactive in [1], in [2], in assay [20], in assay [4], in [6] and in [7]. The call in assay [8], in assay [14], in assay [9], in assay [10], in assay [11] and in [12] was inactive.
Turning to `Cc1ccccc1C=O`, the outcome in [1], in [2], in assay [3], in assay [20], in assay [7] and in assay [8] was inactive. Besides, the result in assay [14], in assay [9], in [11], in [12] and in assay [15] was inactive.

The values above are taken from PubChem BioAssay (EPA / NIEHS).
